Among the data in PubChem BioAssay AID1347426 (Functional Genomics Laboratory (NCATS/FGL), 2020) are median seed-adjusted z-score values, retold here.

Out of some 31,000 sequences screened, about 1,400 (4.5%) were called active. Many of the other results were omitted from the sample, so actives are more common in it than they were. Values without a mark were called inactive.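 Rule for the calls: active = median seed-adjusted z-score above 1 or below -1; inactive = the rest.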

The assay can be described thus: Novel Modifiers of Survival Motor Neuron (SMN) Protein: Gene Identification via Genome-wide siRNA Screen.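 Note: luminescence tracks full-length SMN protein made from the SMN2 reporter.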 The settings on record: HEK293T SMN2-luciferase reporter, siRNA knockdown, 72 h; actives lie on both sides. A digest of the protocol:
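Steps: spot 1 pmol siRNA, add Lipofectamine RNAiMax in serum-free DMEM, seed HEK293T SMN2–luciferase reporter cells; incubate 72 h at 37 °C; add ONE-Glo; normalize luminescence to control siRNA, log10, MAD. Candidates: |MAD| > 1.0.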
For orientation: In a reporter assay the amount or activity of a reporter protein is the signal.
Take AGCUACAAUUUGAAAGAGATT against RNF144A: the median seed-adjusted z-score is -0.185.
As for CCCUCAAUCCAGCACAAAATT against LILRA4, the median seed-adjusted z-score was 0.109.
For the sequence GAAUCUCUGUAGCCGAUGATT against CPA1, the median seed-adjusted z-score was -0.187.
CCACGGCACAUGGAACUAATT against SLC7A14: the median seed-adjusted z-score is 0.132.
Regarding GCCUCUCAGAGAACUACGATT against LRRC33, the median seed-adjusted z-score is -0.194.
Turning to GAAACCAAGUCAUAUGAAATT against CRTAP, the median seed-adjusted z-score is 0.581.
CAACCCAGCCCAUCCCAAATT against PDK2: the median seed-adjusted z-score was -0.481.
Turning to GGAUUGAGGUGGAGAUGGATT against MCM5, the median seed-adjusted z-score was 0.126.
As for CCGGCUACACCUUCCGUAATT against DNAJB8, the figure is -1.09 (active).
On to AGAAUACGAUGACCACCAATT against RING1, for which the median seed-adjusted z-score is 0.685.
On to GCAACGUGUUGAUGAUGCATT against ADAD1, for which the median seed-adjusted z-score was -0.0795.
On to CCUCCCAUCUUAUUAUCCATT against ZNF572, for which the median seed-adjusted z-score is 0.237.
As for GGAGAUUCAUUCUAACCAUTT against ADAMTS19, the figure is -0.39; as for GAAGAAUACAAACAGCAAUTT against CRCP, 0; as for GGAUGAUAGAGGAAUUGUATT against SKIV2L2, 0.642.
Take GCCCUGGGUGGAUACUUGATT against PIM3: the median seed-adjusted z-score is -1.01 (active).
In the case of GGGCGAUUCCUGUCUAAGATT against PUM1, the median seed-adjusted z-score is 0.109.
As for CCCAUAUUCGGAUCCAGAATT against PTPN6, the figure is -0.515.
In the case of GCAUUGUCUCUCUUAUGUUTT against SYVN1, the median seed-adjusted z-score is -1.41 (active).
On to GCUCAACAGUCCCUAGUUATT against RSC1A1, for which the median seed-adjusted z-score is 0.438.
Take ACGGCUCUGUGGACACAGATT against GPR78: the median seed-adjusted z-score is 0.607.
GAUCAAGACUCUGCGCCUATT against HAND1: the median seed-adjusted z-score was 0.161.
Take CGUUGCUAGUGCUCACUUATT against FRAG1: the median seed-adjusted z-score is -0.554.
In the case of AGCUACUAGUGGAGCAGAATT against BAT1, the median seed-adjusted z-score is -1.49 (active).
For GAAACCUGCUGAUCUACGATT against CREB3L2, the median seed-adjusted z-score was -0.192.
The figure for GGAAGAUCCUCUACCAGAATT against LATS2 is -0.245; for CGAUAGCACCUUCCUGUUUTT against GALT it is 0.484; for GCCUAAAUCCCAAAUCGAATT against CXCL11 it is -0.135.
For CUAUCUCACCAAGAUCUAUTT against PODN, the median seed-adjusted z-score is 0.589.
GGUUCUCUUGCAUUACUUUTT against GLP2R: the median seed-adjusted z-score is 0.492.
As for GGAUAGUUUUUCGAAUUAATT against MYO9A, the median seed-adjusted z-score was -0.567.
For the sequence GCAACAAGACGGAAUUGGATT against SFRS3, the median seed-adjusted z-score is 2.74 (active).
As to GGAGUUGAUUUUAUGAUUATT against RAB30, the median seed-adjusted z-score was 0.395.
Consider GACCUUCACCGUUACGUUATT against HDLBP, for which the median seed-adjusted z-score was -1.18 (active).
Take GAGAUUCAAAGAAUAGUAATT against RASSF6: the median seed-adjusted z-score was -0.592.
As for GGAUGAGAAGAGACGUAGATT against DNMT1, the median seed-adjusted z-score was 0.185.
In the case of GGAAAUAGGUCUAGUACUATT against PRPF4B, the median seed-adjusted z-score was -2.29 (active).
In the case of GCCUAGAGGUUUGCCCUGATT against ATHL1, the median seed-adjusted z-score was 0.
Take CAUUGCAAGUUGUUCUUGATT against GJA4: the median seed-adjusted z-score was -0.18.
As for GGAGUUUGUUUGCAAGUAUTT against RREB1, the figure is -0.414; as for ACGUGGAGCUCUUAGACAATT against AP1S1, -1.04 (active).
On to CCAUCUCUACCGACGAAGATT against ARHGEF1, for which the median seed-adjusted z-score was -0.0658.
As for GCUUUAGAGUUCCAUAUGATT against PIK3CG, the median seed-adjusted z-score was 0.576.
For the sequence CAUCCACACUGCAAUGAUATT against PILRB, the median seed-adjusted z-score was 0.0351.
As to CCUUCUAUCAUGUAAGCUATT against IL1A, the median seed-adjusted z-score is 1.12 (active).
With AGAUGAUUCUAGAAUCCAATT against STK32B, the median seed-adjusted z-score was 0.683.
For the sequence GGAUGUCUAGAUUACAUUUTT against PDE12, the median seed-adjusted z-score is 0.422.
The figure for GUAGCUCCGAGGUCUGAUATT against SMARCA4 is 0.223; for CAAUGAAUUUUUCCGAAGATT against ITGA10 it is 0.378; for GCUGCUAUCAGUGAACGGATT against LIN7A it is -1.39 (active).
Regarding GUCUCGCUGUGAUAGAUCATT against ELN, the median seed-adjusted z-score is -0.149.
As for ACUGCAAUCUGUUGCCCAATT against CLIC5, the figure is 0.
As for ACGGCUACGUGGUAAAGGATT against RPS6KA1, the figure is 0.194; as for GCAUCUGAAGACUCAGGCATT against TAZ, 0.0549.
GACCAGAUGUGGACAAUCATT against TAF6: the median seed-adjusted z-score was -1.36 (active).
Take GCAACAGCAUUAUGACCCATT against COL10A1: the median seed-adjusted z-score was -0.0291.
Turning to CACUUACCAAGGAUACCAATT against PHC2, the median seed-adjusted z-score was 0.177.
The figure for ACACCAGGGUUGUCUACAATT against LCAT is 0.526.
As to AGAGCGAGCCUUUGCUGAUTT against DAD1, the median seed-adjusted z-score is -0.45.
Consider GCAAUAGUCCCAAAAGCAATT against CD6, for which the median seed-adjusted z-score was -0.33.
Turning to GCGCGCUACUUUGGGAUAATT against POLR2E, the median seed-adjusted z-score is -1.25 (active).
As for GAAAGCAACUGACACUCUUTT against ATP2C2, the figure is -0.302; as for GCAUAUUAAGGAGACCUAUTT against HSD17B6, 0.573.
In the case of AGGCCGUGCUCUUCACCUATT against FAAH, the median seed-adjusted z-score was 0.373.
The figure for CAACGAAGAGGGCAUGUUUTT against MEOX2 is 1.36 (active); for GAGUCGCUUUAGCUCCGAATT against XPNPEP2 it is -0.158; for GGAAUGCUAUGAUAGACGATT against GNAQ it is -1.23 (active).
In the case of GAUACUCAGAAGUUGAUAATT against MYSM1, the median seed-adjusted z-score was -0.116.
Consider ACCGCUAUGUCUACAUGUUTT against FADS6, for which the median seed-adjusted z-score was -0.637.
Regarding GAUCUGCAUCAAUACUGAATT against FBLN5, the median seed-adjusted z-score was -0.0832.
Turning to AGCAGAUGGUUUUCGAGAATT against COPZ2, the median seed-adjusted z-score is -1.23 (active).
Turning to CAUUCGACAUAGAAGAGUUTT against ZNF551, the median seed-adjusted z-score is -0.171.
Consider CCACUGUUGGAAUUAAAGATT against AOAH, for which the median seed-adjusted z-score was -0.123.
Take GCUCCAGUCUUUUCGCAAATT against DSG4: the median seed-adjusted z-score was -0.0211.
Regarding GGUCAUGGAUGUGCACGAUTT against KRT14, the median seed-adjusted z-score was -0.127.
As to CAAUCCAUGUCAUAGGGAATT against ZNF702, the median seed-adjusted z-score was 0.204.
Take ACAAUGAAGUUCUCCCUGATT against PCGF1: the median seed-adjusted z-score is 0.508.
As for AGAUGAGCCUAUACAGCGATT against TRIM9, the figure is -0.437.
As for CGACCAAGAUUAUGGAAUUTT against ADAMTS17, the figure is 0.257; as for ACAAAAAGGGCAUACAUUATT against S100A7A, 0.212.
On to GGACUUCAGGGUUUAACAATT against FOLR1, for which the median seed-adjusted z-score was -1.31 (active).
The figure for GGAACAAAAGGAUCGAAUATT against CLSTN3 is 0.
For GAUCUGGUCGAGUUUAAAATT against NAT2, the median seed-adjusted z-score is -0.0495.
Take CUGCAGAUCUUGUGACAGATT against IMPA2: the median seed-adjusted z-score is 0.0513.
The figure for GGGCUGGAAUUACUAUGGATT against CCNH is -0.659; for CGAGGAUAUUGACUGGGUATT against PRKCZ it is -0.175; for CUACGAAUCUGUGAAUGAATT against ERH it is -1.25 (active).
For GGACAUACACUGAGAGUCATT against PDLIM2, the median seed-adjusted z-score was 0.267.
As for GCUCUACUAUUUCUACGAUTT against SPPL2B, the median seed-adjusted z-score was 0.0324.
The figure for GCAUGAUCUAGAUCGAGUATT against UQCRFS1 is -1.28 (active).
For GAACCUCUCUGAAACUGCUTT against PBLD, the median seed-adjusted z-score was -0.0809.
Regarding GCAUCUGUGAGGAUAUUGATT against FBN3, the median seed-adjusted z-score is 0.264.
The figure for CCAUCAACACUGAAUUGCATT against SEC22B is -0.106; for GAUCCAAGCUAAUAUGAGATT against TGM5 it is 0.0181.
With CUUCCUAGGUUACAAGUAATT against FAM84B, the median seed-adjusted z-score was -0.431.
As for GCAUCAAGAUUUUCCGCUUTT against SLC26A2, the figure is -1.25 (active).
On to GGAGGACAAUCAGCAAGGATT against SPOCK2, for which the median seed-adjusted z-score was 0.967.
Take GGAUGUUUUCCGGUUCAUATT against LOC4951: the median seed-adjusted z-score is 0.0691.
As for AGCCUUUAAUCAUUUCUCATT against ZNF85, the median seed-adjusted z-score is -1.01 (active).
The figure for GAAAUACUGCGGUAUAAAATT against SYTL2 is 0.211; for CUUUUGCCUGUAGCCCAUATT against GCS1 it is 0.819.
Take GGAUGUCUCAUUACACCAUTT against TGFBR3: the median seed-adjusted z-score was 0.285.
As for GCAGUGUAAUGGUAUCCGATT against VLDLR, the figure is 0.0487; as for CAAUGAUCCCGGGCAUUUATT against RPP21, -1.09 (active); as for AAAUCCCGGUGAUCAUCGATT against MAP1LC3A, 0.
Take GACAGAUGACUGAUCCUAATT against PSMD13: the median seed-adjusted z-score is 0.58.
In the case of AAGAAGAAGUGGACACUGATT against FGFRL1, the median seed-adjusted z-score is -0.111.
For the sequence CUACCGGAUUGAGAUGGAATT against MEGF6, the median seed-adjusted z-score was 0.
